Hits are enriched below; roughly 27% of the tested compounds scored in any of these assays.
CYP2C19 inh: inhibitors of human CYP2C19. CYP2C19 Supersomes, luciferin-H EGE luminescence, 30 min. inhibition, % at 5 µM. P33261. actives 21% (n = 96,000);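 active = CYP2C19 inhibition above a set limit at 5 µM in the primary screen, cut at about 50% in these data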;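 note: plate controls were negative control wells for no effect and 2.5 mM tranylcypromine positive control for full effect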
CYP2C9 activ: activators of human CYP2C9. P11712. recombinant CYP2C9, luciferin-H conversion, luminescence; stronger effect = higher value; factor 1 = untreated enzyme, 0 = blocked. activation factor at 5 µM. actives 1.4% (n = 96,000);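 active = activation factor of 2 or more for CYP2C9 at a 5 µM dose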;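 note: 0 = sulfaphenazole-blocked wells and 1 = vehicle-only wells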
CYP2C9 inhib: blocks human cytochrome P450 2C9 | CYP2C9 Supersomes, luciferin-H conversion, luminescence | actives 20% (n = 96,000) | inhibition, % at 5 µM;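 active = blocking of liver enzyme CYP2C9 beyond about 50% at 5 µM, limit read from the data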
CYP2C19 act: activators of human cytochrome P450 2C19; P33261; recombinant CYP2C19, luciferin-H EGE luminescence; stronger effect = higher value; 0 = fully inhibited enzyme, 1 = untreated enzyme; activation factor at 5 µM; 96,000 tested, under 10 active; AID 1025;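 active = activation factor of at least 2 at 5 µM in the primary screen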;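 note: 0 = wells with 2.5 mM tranylcypromine and 1 = vehicle-only wells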
Cav32 inh: human Cav3.2 channel inhibition, primary screen; Cav3.2-expressing cells, Fluo-4 calcium fluorescence FDSS; stronger effect = lower value; AID 449739; B-score at 10 µM; O95180; actives 4% (n = 100,000);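 active = single-dose well whose peak fluorescence ratio is a statistical outlier from its plate by either plate-standardised score or position-corrected B-score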
Target sequence (O95180 whole entry, looked up): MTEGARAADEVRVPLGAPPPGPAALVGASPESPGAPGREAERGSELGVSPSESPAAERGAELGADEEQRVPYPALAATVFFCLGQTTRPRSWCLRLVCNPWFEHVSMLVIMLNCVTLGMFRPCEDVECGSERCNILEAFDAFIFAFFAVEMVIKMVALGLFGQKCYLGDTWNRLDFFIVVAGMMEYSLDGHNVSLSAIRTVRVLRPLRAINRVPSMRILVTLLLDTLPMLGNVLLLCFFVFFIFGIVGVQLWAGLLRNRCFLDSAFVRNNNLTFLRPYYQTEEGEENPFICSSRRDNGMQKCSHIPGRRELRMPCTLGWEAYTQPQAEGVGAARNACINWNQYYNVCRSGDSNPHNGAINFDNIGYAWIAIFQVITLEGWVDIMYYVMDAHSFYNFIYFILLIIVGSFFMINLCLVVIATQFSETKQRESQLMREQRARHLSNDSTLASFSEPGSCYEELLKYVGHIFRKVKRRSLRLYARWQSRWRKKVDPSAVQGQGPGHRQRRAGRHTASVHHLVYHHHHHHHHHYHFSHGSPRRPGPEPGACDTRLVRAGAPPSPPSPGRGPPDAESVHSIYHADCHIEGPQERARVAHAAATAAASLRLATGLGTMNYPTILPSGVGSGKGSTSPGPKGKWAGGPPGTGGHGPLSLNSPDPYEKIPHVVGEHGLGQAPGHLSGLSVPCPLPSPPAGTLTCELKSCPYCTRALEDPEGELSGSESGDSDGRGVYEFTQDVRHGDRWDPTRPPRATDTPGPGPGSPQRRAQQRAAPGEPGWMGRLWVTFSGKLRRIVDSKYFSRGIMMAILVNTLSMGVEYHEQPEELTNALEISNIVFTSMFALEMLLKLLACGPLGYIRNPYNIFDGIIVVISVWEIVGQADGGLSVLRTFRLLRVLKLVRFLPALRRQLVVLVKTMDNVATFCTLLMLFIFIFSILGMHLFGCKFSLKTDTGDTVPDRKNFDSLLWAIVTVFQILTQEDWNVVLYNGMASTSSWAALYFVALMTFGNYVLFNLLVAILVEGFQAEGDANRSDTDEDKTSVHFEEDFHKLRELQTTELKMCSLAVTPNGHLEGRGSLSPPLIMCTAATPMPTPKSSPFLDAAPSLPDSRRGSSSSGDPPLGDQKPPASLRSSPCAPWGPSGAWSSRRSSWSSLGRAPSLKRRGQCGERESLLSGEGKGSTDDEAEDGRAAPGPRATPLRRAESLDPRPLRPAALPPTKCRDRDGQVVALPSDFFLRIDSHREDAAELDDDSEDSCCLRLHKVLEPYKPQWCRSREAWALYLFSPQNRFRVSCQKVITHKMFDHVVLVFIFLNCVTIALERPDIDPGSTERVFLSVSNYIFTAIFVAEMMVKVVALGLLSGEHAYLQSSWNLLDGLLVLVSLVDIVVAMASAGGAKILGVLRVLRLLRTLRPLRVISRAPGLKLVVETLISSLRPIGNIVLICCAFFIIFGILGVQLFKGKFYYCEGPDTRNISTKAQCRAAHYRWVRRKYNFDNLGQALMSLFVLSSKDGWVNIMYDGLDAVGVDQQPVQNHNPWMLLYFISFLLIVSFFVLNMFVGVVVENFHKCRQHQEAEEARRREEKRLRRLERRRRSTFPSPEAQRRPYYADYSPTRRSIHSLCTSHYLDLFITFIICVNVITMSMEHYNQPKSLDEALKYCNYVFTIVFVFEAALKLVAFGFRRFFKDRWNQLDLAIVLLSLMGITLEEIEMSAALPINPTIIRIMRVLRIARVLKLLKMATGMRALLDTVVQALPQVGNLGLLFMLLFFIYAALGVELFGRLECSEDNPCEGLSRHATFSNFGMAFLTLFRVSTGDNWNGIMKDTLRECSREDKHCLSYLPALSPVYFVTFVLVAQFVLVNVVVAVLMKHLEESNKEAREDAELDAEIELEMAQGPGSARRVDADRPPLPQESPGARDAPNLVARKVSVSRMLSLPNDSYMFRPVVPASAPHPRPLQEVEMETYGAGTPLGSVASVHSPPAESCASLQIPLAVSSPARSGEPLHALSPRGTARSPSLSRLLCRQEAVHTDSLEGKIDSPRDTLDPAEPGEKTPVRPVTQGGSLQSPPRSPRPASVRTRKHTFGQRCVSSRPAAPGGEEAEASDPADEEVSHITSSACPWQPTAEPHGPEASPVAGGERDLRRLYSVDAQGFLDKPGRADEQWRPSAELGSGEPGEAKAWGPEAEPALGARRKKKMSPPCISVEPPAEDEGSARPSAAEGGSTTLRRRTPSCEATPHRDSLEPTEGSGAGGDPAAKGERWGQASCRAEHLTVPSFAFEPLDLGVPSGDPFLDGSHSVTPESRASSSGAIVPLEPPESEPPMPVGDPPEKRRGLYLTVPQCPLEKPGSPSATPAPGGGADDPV
An asterisk follows results filed as active; x = no result shown.

SMILES	CYP2C19 inh	CYP2C9 activ	CYP2C9 inhib	CYP2C19 act	Cav32 inh
Cc1ccc(Cn2ncn3c(cc4ccccc43)c2=O)cc1	-8.5	0.9	14.0	1.1	-2.39
COc1ccc(CNC(=O)c2ccc(N3CCCC3=O)cc2)cc1	-3.5	1	1.8	1	0.00569
CCN(CC)S(=O)(=O)c1cc(NC(=O)Cn2cnc3ccccc3c2=O)ccc1C	42.2	0.5	53.0*	0.6	x
O=C(NC1CCCCC1)c1cccc(COCC(F)(F)F)c1	x	x	x	x	0.00814
Cc1onc(-c2ccccc2)c1C(=O)Nc1nc(-c2ccc(F)c(F)c2)cs1	78.8*	0.3	67.8*	0.2	-1.36
O=C1NC(Nc2ccccn2)(C(F)(F)F)C(=O)N1c1ccc(F)cc1 (stereo not drawn)	8.8	1.1	-6.8	0.9	-1.24
O=[n+]1c2c(n([O-])c3cc(F)ccc31)CCCC2	-6.4	1	4.7	1.1	0.0982
CC(C)C(NC(=S)NCc1ccccc1)C(=O)O (stereo not drawn)	86.2*	0.7	34.2	0.1	0.244
CCOC(=O)C1=C(C)OC(N)=C(C#N)C1C1CCCCC1 (stereo not drawn)	84.4*	0.7	30.7	0.2	0.198
CCOC(=O)CCC(=O)N1CCNC(=O)C1	16.5	0.7	28.5	0.8	0.756
Cc1ccc2c(c1)nnn2C1CCN(S(=O)(=O)c2ccc3ccccc3c2)CC1	x	x	x	x	-0.297
CCOCCCNC(=O)C(NC(=O)c1cnccn1)c1ccc(C)cc1 (stereo not drawn)	59.2*	1	-3.1	0.4	-1.74
CC1=NOC(=O)/C1=C\c1ccc(-c2ccc(Cl)cc2Cl)o1	48.0	0.5	49.3	0.5	-0.289
Cc1ccc(/C=N/NC(=O)CCCOc2ccc(Cl)cc2Cl)cc1[N+](=O)[O-]	8.7	0.7	32.3	0.9	-0.557
CC(C)=CCSc1nnc([C@@H](NC(=O)OC(C)(C)C)C(C)C)o1	55.2*	0.6	44.3	0.4	-2.93*
COCCn1c(=NC(=O)c2ccc3c(c2)OCO3)c(C#N)cc2c(=O)n3cccc(C)c3nc21	-22.9	1.1	-13.4	1.2	1.61
O=C(CN1C(=O)C2CC=CCC2C1=O)OCCN1C(=O)c2ccccc2C1=O (stereo not drawn)	12.4	0.9	10.9	0.9	1.43
Cc1cc2cc3c(cc2nc1SCC(=O)OC(C)C)OCCO3	2.3	0.9	9.5	1	-0.649
CC(C)CC(=O)Nc1nnn(C)n1	15.0	1.1	-5.7	0.8	-1.4
Nc1ccc(Nc2nc(-c3ccncc3)cs2)cc1	61.2*	0.4	62.5*	0.4	1.11
O=c1cc(N2CCN(Cc3ccccc3)CC2)[nH]c(=O)n1-c1cccc(C(F)(F)F)c1	x	x	x	x	0.578
COc1ccc(C2N(C(=O)N3CCOCC3)CCN2S(=O)(=O)c2ccc(C)cc2)cc1 (stereo not drawn)	18.0	0.6	41.0	0.8	0.604
COc1ccccc1N1CCN(C(=O)c2ccc(C(C)(C)C)cc2)CC1	75.2*	0.1	90.9*	0.2	-5.03*
CN1CCc2nc(SCCOc3ccccc3)c(C#N)cc2C1	91.2*	0.5	48.7	0.1	-2.26
O=c1cc(-c2ccccc2Cl)oc2c(Br)ccc(O)c12	x	x	x	x	-0.27
SMILES	CYP2C19 inh	CYP2C9 activ	CYP2C9 inhib	CYP2C19 act	Cav32 inh
CCOC(=O)c1sc(NC(=O)CN(CC)CC)c(C(=O)OCC)c1C	19.8	0.2	76.5*	0.8	-0.235
CC1=C(C#N)C(c2cn(-c3ccccc3)nc2-c2cccs2)C(C#N)=C(C)N1	73.7*	0.2	75.3*	0.3	-1.59
Clc1cccc(-c2nc(-c3ccccn3)no2)c1	51.4*	0.7	32.9	0.5	0.0211
COC(=O)c1ccc2c(c1)N(Cc1nc(-c3cccc(C)c3)oc1C)C(=O)C1CCCN21 (stereo not drawn)	43.8	0.6	36.9	0.6	x
CN=C1CC(SC)=C1c1ccc(C)cc1	x	x	x	x	-0.91
CCN(CC)S(=O)(=O)c1ccc(Cl)c(OC)c1	89.2*	2.4*	-139.7	0.1	1.37
Cn1c(=O)c2c(nc(NCCc3ccccc3)n2Cc2ccc(F)cc2)n(C)c1=O	39.3	0.5	46.7	0.6	-0.326
C=CCn1c(COc2ccc(F)cc2)nnc1SCC(=O)N1CC(=O)Nc2ccccc21	47.7	2.1*	-109.8	0.5	0.307
CCc1nnc(NC(=O)C2Cc3ccccc3C(=O)O2)s1 (stereo not drawn)	3.7	0.5	48.8	1	0.753
CSC1=NCCN1C(=O)Cc1ccc(Cl)cc1	57.0*	0.7	26.8	0.4	0.173
COc1cccc(NC(=O)c2cccs2)c1	54.0*	0.7	28.9	0.5	-0.329
CCC(CC)NC(=O)COC(=O)c1ccc(NS(=O)(=O)c2ccc3c(c2)OCCO3)cc1	84.4*	0	98.6*	0.2	x
CCN(CC)S(=O)(=O)c1cccc(-c2nnc(SCC(=O)NC)n2CCc2ccccc2)c1	44.6	0.6	38.1	0.6	3.05
COCCSc1nnc(NC(=O)C(C)(C)C)s1	19.1	1	4.0	0.8	0.27
Cc1noc(C)c1COC(=O)c1ccccc1Oc1ccccc1	96.3*	0.1	89.2*	0	-2.84
COCc1[nH]nc2c1C(c1ccsc1)C(C#N)=C(N)O2 (stereo not drawn)	4.1	1.1	-7.6	1	1.37
CCOc1ccc(-n2c(SCc3nc(-c4cccs4)no3)nnc2-c2ccncc2)cc1	91.8*	0.1	94.2*	0.1	-2.18
CC(=O)Nc1cc(S(=O)(=O)Nc2ccccc2C)c(C)cc1C	51.0*	1.3	-32.4	0.5	x
COc1ccc(OC)c(N2C(=O)CC(Cc3cc(C)cc(C)c3)C2=O)c1 (stereo not drawn)	x	x	x	x	0.207
CCC1(C)CC(CCNS(=O)(=O)c2ccc(C)cc2)(c2ccc(C)cc2)CCO1 (stereo not drawn)	69.0*	0.5	53.3*	0.3	-5.35*
CC(=O)c1ccc(NC(=S)N2C(C)CCCC2C)cc1 (stereo not drawn)	-10.6	1	-4.6	1.1	3.66
C=CCNC(=O)C1CCN(c2nc(C)cc(-c3ccccc3)n2)CC1	82.4*	0.2	77.3*	0.2	-1.17
Cc1cc(C)cc(OCCCOc2cccc3cccnc23)c1	86.6*	1.4	-42.1	0.1	x
CCOC(=O)c1cc2c(ccn2C)n1CC(=O)N1CCN(c2ccccc2OC)CC1	69.3*	0.6	38.0	0.3	-0.487
CCN(Cc1ccccc1)C(=O)CC1Oc2ccccc2NC1=O (stereo not drawn)	88.5*	1.7	-67.3	0.1	-0.019
SMILES	CYP2C19 inh	CYP2C9 activ	CYP2C9 inhib	CYP2C19 act	Cav32 inh
NC(=O)C1=C[C@@H](c2ccc(Br)cc2)C[C@@H](OCCCCO)O1	x	x	x	x	0.418
Cc1cc(Cl)ccc1OCC(=O)OC(C)C(=O)N(C)C (stereo not drawn)	69.3*	0.8	24.1	0.3	0.277
COc1ccc(CNc2nc3c(c(=O)n(Cc4ccc(F)cc4)c(=O)n3C)n2C)cc1	90.8*	0.2	81.1*	0.1	x
COc1ccc(-c2cn3nc4c(nc3n2)CCCC4)cc1	42.3	1.1	-7.5	0.6	x
CCCc1cc(=O)[nH]c(SC(CC)C(=O)Nc2ccccc2C#N)n1 (stereo not drawn)	0.6	0.8	23.6	1	0.336
O=C(NCc1ccc2c(c1)OCO2)c1ccc(CS(=O)(=O)c2cccc(C(F)(F)F)c2)o1	75.5*	0.1	93.5*	0.2	x
N#CC(C(=O)CCN1C(=O)C2CC=CCC2C1=O)c1nc2ccccc2[nH]1 (stereo not drawn)	19.3	0.8	24.9	0.8	0.00126
